The values below come from PubChem BioAssay.

Where “and” joins values, the source holds several entries; their conditions need not be identical. Identical values can stand only once. Results filed as inconclusive are left out. Calls of active or inactive are those of the source.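 How the source made its calls, unless noted: active means normalized viability below 100% at a tested concentration; inactive means the rest.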

Experiment [1] is described as follows: viability loss in pontine glioma line – cell-based, SU-DIPG-XXV, MIPE5.0, CellTiter-Glo, qHTS, dose response (AID 1347065; cut-off not given, nearly all actives have AC50 up to about 26 µM;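 further: cells exposed to compound for 48 hours before ATP readout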). Conditions: CellTiter-Glo ATP luminescence.
Experiment [2] is described as follows: growth inhibition of DIPG cells – cell-based, MIPE4.0 library, CellTiter-Glo luminescence, qHTS (AID 1347066; cut-off not given, nearly all actives have AC50 up to about 30 µM;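 further: cells exposed to compound for 48 hours before readout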). Conditions: SU-DIPG-VI viability, CellTiter-Glo ATP luminescence.
Experiment [3] in a line: chitosan synthesis blockers in C. neoformans – flow cytometry, Cibacron Brilliant Red staining (AID 1347148; call rule not given here;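 further: compound exposure lasted three days at 37 degrees C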). The following applies: Cryptococcus neoformans chitosan, stronger effect = lower value; at 10 µM unless noted.
A short description of experiment [4]: compounds altering HSF1 focus formation in cells – imaging, Selleck Cancer Library (AID 1347162; in the data active means plate-normalised HSF1 focus index below about 0.46). Conditions: human cells, HSF1 nuclear foci imaging, at 10 µM; SSMD: measured here: HSF1 foci SSMD mean; cell count: measured here: cell number; plate-normalised HSF1 focus index: stronger effect = lower value.
Experiment [5] in a line: blockers of cellular phospholipid synthesis – cell-based, LOPAC library, screen 4, primary screen (AID 1347384; call rule not given here). The following applies: animal cells, phospholipid biosynthesis inhibition screen; at 10 µM.
The nature of experiment [6]: MELAS cybrid and Rieske KO viability enhancers – cell-based, MELAS cybrids, Rieske KO mouse fibroblasts, CellTiter-Glo, primary screen (AID 1508586;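 active means mean z-score across replicates of 1.96 or higher in either the MELAS or the Rieske mutant cell line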;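 further: z relative to plate mean and SD of compound and empty wells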). The following applies: low glucose.
Experiment [7] can be described thus: drug combination growth inhibition, ovarian cancer – cell-based, oncology-focused library, rucaparib conditional, profiling panel (AID 1508598). Conditions: patient-derived ovarian cancer cells, CellTiter-Glo viability, 144 h, stronger effect = lower value.
The nature of experiment [8]: JHH-DIPG-1 glioma cell viability, MIPE5.0 library, CellTiter-Glo luminescence, qHTS (AID 1347067; cut-off not given, nearly all actives have AC50 up to about 26 µM;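 further: cells exposed to compound for 48 hours before readout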). The following applies: JHH-DIPG-1 glioma viability, CellTiter-Glo ATP luminescence.
Experiment [9] is described as follows: growth inhibition of DIPG cells – cell-based, MIPE5.0 library, qHTS (AID 1347068; cut-off not given, nearly all actives have IC50 up to about 30 µM). Conditions: SU-DIPG-XXV viability.
The nature of experiment [10]: viability loss with induced miR-34 in A549 – imaging, A549 dox-inducible miR-34, nuclei and caspase counts, primary screen (AID 1347080;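 active means compounds whose cell count with miR-34 switched on is under 0.7 times the count with it off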). Conditions: A549 miR-34 inducible, Hoechst nuclei count, 48 h.
Setting [11] is: MELAS cybrid survival, CellTiter-Glo 48 h, stronger effect = higher value.
Setting [12] is: Rieske KO mouse fibroblast survival, CellTiter-Glo 72 h.
The mark [13] stands for this setting: stronger effect = lower value, cell number ratio, induced over uninduced.
Where [14] appears, read: measured here: relative caspase fold change +Dox/-Dox.
[15] abbreviates: measured here: total cells with miR-34 induction, stronger effect = lower value.
Where [16] appears, read: measured here: total cells without miR-34 induction.

For `COC(=O)Nc1nc2ccc(C(=O)c3cccs3)cc2[nH]1`, the AC50 in [1] is 0.118 µM (active); in [2], 3.72 µM (active). In experiment [3], the fold fluorescence is 18.7 [at 165.9 µM] (inactive). The same molecule registered an SSMD in [4] of 3.16. In [4], this molecule registered a cell count of 6830. Further, the plate-normalised HSF1 focus index in experiment [4] was 1.2 (inactive). Besides, the molecule was called inactive in [5]. Moreover, the z-score was -0.757 (inactive) and 1.39 (inactive) and -3.68 (inactive) in experiment [6] (setting [11]); 0.709 and -0.844 and -0.416 in experiment [6] (setting [12]). Further, the viability in experiment [7] (at 0.000305 µM, OCI-C5x cells, with rucaparib 10 µM, 100% = cells with rucaparib alone) is 120% (inactive); in experiment [7] (at 0.000305 µM, OCI-C5x cells, without rucaparib) it was 106% (inactive); in experiment [7] (at 0.000305 µM, OCI-P5x cells, with rucaparib 20 µM, 100% = cells with rucaparib alone), 89% (active); in [7] (at 0.000305 µM, OCI-P5x cells, without rucaparib) it was 84.1% (active); in [7] (at 0.00122 µM, OCI-C5x cells, with rucaparib 10 µM, 100% = cells with rucaparib alone), 116% (inactive); in experiment [7] (at 0.00122 µM, OCI-C5x cells, without rucaparib), 108% (inactive). The viability in experiment [7] (at 0.00122 µM, OCI-P5x cells, with rucaparib 20 µM, 100% = cells with rucaparib alone) is 88% (active); in experiment [7] (at 0.00122 µM, OCI-P5x cells, without rucaparib), 90.4% (active); in experiment [7] (at 0.00488 µM, OCI-C5x cells, with rucaparib 10 µM, 100% = cells with rucaparib alone), 112% (inactive); in [7] (at 0.00488 µM, OCI-C5x cells, without rucaparib), 108% (inactive); in experiment [7] (at 0.00488 µM, OCI-P5x cells, with rucaparib 20 µM, 100% = cells with rucaparib alone), 87.3% (active); in [7] (at 0.00488 µM, OCI-P5x cells, without rucaparib), 58% (active). Also, the viability in [7] (at 0.0195 µM, OCI-C5x cells, with rucaparib 10 µM, 100% = cells with rucaparib alone) is 96.1% (active); in experiment [7] (at 0.0195 µM, OCI-C5x cells, without rucaparib), 74% (active); in experiment [7] (at 0.0195 µM, OCI-P5x cells, with rucaparib 20 µM, 100% = cells with rucaparib alone), 68.5% (active); in experiment [7] (at 0.0195 µM, OCI-P5x cells, without rucaparib) it was 32.7% (active); in [7] (at 0.0781 µM, OCI-C5x cells, with rucaparib 10 µM, 100% = cells with rucaparib alone) it was 71.2% (active); in experiment [7] (at 0.0781 µM, OCI-C5x cells, without rucaparib), 69.2% (active). The viability in [7] (at 0.0781 µM, OCI-P5x cells, with rucaparib 20 µM, 100% = cells with rucaparib alone) is 62.5% (active); in experiment [7] (at 0.0781 µM, OCI-P5x cells, without rucaparib), 35.1% (active); in [7] (at 0.313 µM, OCI-C5x cells, with rucaparib 10 µM, 100% = cells with rucaparib alone), 89% (active); in [7] (at 0.313 µM, OCI-C5x cells, without rucaparib), 97.5% (active); in [7] (at 0.313 µM, OCI-P5x cells, with rucaparib 20 µM, 100% = cells with rucaparib alone), 77.5% (active); in experiment [7] (at 0.313 µM, OCI-P5x cells, without rucaparib) it was 52.1% (active). The viability in experiment [7] (at 1.25 µM, OCI-C5x cells, with rucaparib 10 µM, 100% = cells with rucaparib alone) was 56.8% (active); in experiment [7] (at 1.25 µM, OCI-C5x cells, without rucaparib), 60.1% (active); in experiment [7] (at 1.25 µM, OCI-P5x cells, with rucaparib 20 µM, 100% = cells with rucaparib alone), 67.3% (active); in [7] (at 1.25 µM, OCI-P5x cells, without rucaparib), 48% (active); in experiment [7] (at 5 µM, OCI-C5x cells, with rucaparib 10 µM, 100% = cells with rucaparib alone), 55.3% (active); in experiment [7] (at 5 µM, OCI-C5x cells, without rucaparib), 38.7% (active). In addition, the viability in experiment [7] (at 5 µM, OCI-P5x cells, with rucaparib 20 µM, 100% = cells with rucaparib alone) was 52.5% (active); in experiment [7] (at 5 µM, OCI-P5x cells, without rucaparib) it was 14.7% (active).
Turning to `CCCc1nc(C)c2c(=O)[nH]c(-c3cc(S(=O)(=O)N4CCN(CC)CC4)ccc3OCC)nn12`, the call in experiment [1], in [8] and in [9] was inactive. In addition, the half-maximal activity concentration (AC50) in experiment [2] is 8.33 µM (active). For the same molecule, the z-score in experiment [6] (setting [11]) is -0.282 (inactive) and 1.61 (inactive) and 1.47 (inactive); in experiment [6] (setting [12]) it was -1.38 and 1.33 and 1.06.
`CN1C(C(=O)Nc2ccccn2)=C(O)c2sccc2S1(=O)=O`: the molecule was classed as inactive in [1], in experiment [2], in [8] and in experiment [9]. Further, the z-score in experiment [6] (setting [11]) is -0.378 (inactive) and 0.116 (inactive) and -0.742 (inactive); in experiment [6] (setting [12]) it was 0.123 and -0.0171 and -1.25.
For the molecule `COc1ccc2cc3[n+](cc2c1OC)CCc1cc2c(cc1-3)OCO2`, the AC50 in [1] is 18.6 µM (active); in experiment [2], 23.5 µM (active); in experiment [8], 18.6 µM (active). Further, the fold change in experiment [10] (setting [13]) is 0.92 (inactive) and 0.934 (inactive); in experiment [10] (setting [14]) it was 1.68 and 1.22. Moreover, the cell count in experiment [10] (setting [15]) is 5700 and 4440; in experiment [10] (setting [16]) it was 6200 and 4750. Moreover, the z-score in [6] (setting [11]) was 0.0209 (inactive); in experiment [6] (setting [12]), 0.259.
As to `COC1=C(OC)C(=O)C(CCCCCCCCCCO)=C(C)C1=O`, the molecule was called inactive in [1] and in experiment [9]. Besides, in experiment [2], the AC50 was 23.5 µM (active). In addition, the fold change in [10] (setting [13]) is 0.841 (inactive) and 0.881 (inactive) and 0.889 (inactive); in experiment [10] (setting [14]) it was 1.87 and 0.941 and 1.43. Also, the cell count in experiment [10] (setting [15]) is 8540 and 8000 and 9340; in experiment [10] (setting [16]), 10200 and 9080 and 10500. For the same molecule, the z-score in experiment [6] (setting [11]) was -0.358 (inactive) and -0.43 (inactive) and 0.294 (inactive); in experiment [6] (setting [12]), 0.303 and 0.0167 and -0.141.
